Source: PubChem BioAssay (NCATS)
Several values for one entry are separate records, joined by “and”; a condition that tells them apart may be missing. Equal entries are not always repeated. Records with an inconclusive call do not appear. Activity calls are given as the source filed them. Calls come from the whole dose curve; as a rule, active = well fitted inhibition curve with a large enough effect; inconclusive = small, poorly fitted or top-dose-only effect; inactive = no such curve, though single readings can be large or run the other way.

Assay: BET inhibitor-based combinations targeting novel dependencies in MECOM-rearranged (r) AML: MV-4-11 cell line (AID 2202233); note: nearly all actives have a fitted effect of over 45% in size
Conditions: MV-4-11 AML viability, CellTiter-Glo luminescence, 48 h; series mostly up to 46 µM; viability, % of control: at the top concentration
Excerpt: Ecotropic viral insertion site 1 (EVI1) is located on chromosome 3q26.2 as part of the MECOM (MDS and EVI1 complex) locus. Under normal hematopoiesis, EVI1 is a regulator of hematopoietic stem cell maintenance and self-renewal and EVI1 levels decrease as the cells differentiate. In approximately 5-10% of de novo acute myeloid leukemia (AML) EVI1 is aberrantly expressed, including Chromosomal inv(3)(q21;q26.2) or t(3;3)(q21;q26.2) alterations (MECOM-r) that account for about 50% of AML with EVI1 overexpression 31. AMLs with high levels of EVI1 have a poor prognosis and an overall survival time averaging between 10-14 months. EVI1 overexpression confers resistance in leukemia cells, highlighting the need to develop new targeted therapies for EVI1 overexpressing AMLs. Here, we performed an unbiased chemical drug screening by evaluating the single agent activity of a collection of 2,480 oncology-focused, approved and investigational drugs (NCATS Mechanism Interrogation Plates, MIPE v5.0) against a panel of seven AML cell lines. These included four MECOM-r cell-lines (AML-191, AML-194, UCSD-AML1 and HNT-34) and three non-MECOM-r AMLs (MV4-11, OCI-AML3 and SET-2). Exploiting the mechanistic redundancy built in the library, we identified target-level sensitivities in MECOM-r AML cells and relative activity as compared to other AML subtypes.
A collection of 2480 mechanistically annotated dugs (MIPE v5.0) was used to screen four 3q26.2 rearranged AML cell lines and three non-3q26.2 rearranged AML cell lines. This library purposely exploits redundancy by including multiple inhibitors of key onco-targets, while simultaneously encompassing mechanistic diversity, targeting more than 800 distinct mechanisms of action. Briefly, cells were seeded in 5 uL of growth media using a Multidrop Combi dispenser into 1536 well white polystyrene tissue culture treated plates (Corning) at a density of 500cells/well. For each cell-line, for each of the 2480 drugs in MIPE v5.0 library, an 11-point dose curve was generated via a 1536 pin-tool. Plates were incubated for 48 hr at standard incubator conditions, covered by a stainless steel gasketed lid to prevent evaporation. Cell viability was determined by luminescence based, Cell Titer Glo assay (Promega). In detail, 3 uL of Cell Titer Glo were added to each well and plates were incubated at room temperature for 15 min with a stainless-steel lid in place. Luminescence readings were taken using a Viewlux (PerkinElmer) with a 2 s exposure time per plate. Compound dose-response curves were normalized to DMSO and empty well controls on each plate. Quantitative drug activity data from dose-response curves was determined utilizing area Under the Curve (AUC) and Z-transformed AUC (Z-AUC, a mean-centering transformation applied to each individual cell-line screened).
Potency is the fitted concentration of half-maximal effect.

SMILES | Potency | viability, % of control
CC[C@@]1(O)C(=O)OCc2c1cc1n(c2=O)Cc2cc3cc(O)ccc3nc2-1 | 0.0066 µM (active) | 
Cc1c(-c2ccc(O)cc2)n(Cc2ccc(OCCN3CCCCCC3)cc2)c2ccc(O)cc12 | 16.6 µM (active) | 
C[C@]12C=CC(=O)C=C1CC[C@@H]1[C@@H]2[C@@H](O)C[C@@]2(C)[C@H]1CC[C@]2(O)C(=O)CO |  | 136% (inactive)
COc1ccc(-n2c(C)c([N+](=O)[O-])c3ccc(O)cc32)cc1 | 5.25 µM (active) | 
O=S(=O)(O)CCS |  | 129% (inactive)
CCS(=O)(=O)c1cccc(-c2cc(C(=O)NC3CCN(C)CC3)c(C)c3[nH]c4ncc(C)cc4c23)c1 | 0.0934 µM (active) | 
O=C1CCC[C@@H]2[C@H]3CCC[N+]4([O-])CCC[C@@H](CN12)[C@@H]34 (stereo not given in full) |  | 124% (inactive)
CCn1c(-c2nonc2N)nc2cncc(CNC3CCNCC3)c21 | 2.63 µM (active) | 
O=C1NC(O)CCN1[C@@H]1O[C@H](CO)[C@H](O)[C@H]1O (stereo not given in full) |  | 133% (inactive)
CC(C)N(CCC(=O)c1ccc2ccccc2c1)Cc1ccccc1 | 2.09 µM (active) | 
CC1(O)CC(c2nc(-c3ccc4ccc(-c5ccccc5)nc4c3)c3c(N)nccn23)C1 (stereo not given) |  | 49.5% (inactive)
CCc1ccc(C(=O)Nc2cc(CN3CCN(C)CC3)cc(C(F)(F)F)c2)cc1C#Cc1cnc2ccnn2c1 | 7.42 µM (active) | 
NC1(Cc2ccc(Cl)cc2)CCN(c2ncnc3[nH]ccc23)CC1 | 7.42 µM (active) | 
COc1cccc2c1C(=O)c1c(O)c3c(c(O)c1C2=O)C[C@@](O)(C(=O)CO)C[C@@H]3O[C@H]1C[C@H](N)[C@H](OC2CCCCO2)[C@H](C)O1 (stereo not given in full) | 18.6 nM (active) and 74.2 nM (active) | 
Cc1ccccc1C(C(=O)NC1CCCCC1)N(C(=O)Cn1ccnc1C)c1cccc(F)c1 (stereo not given) |  | 95.9% (inactive)
CC(=O)NC[C@H]1CN(c2ccc(N3CCOCC3)c(F)c2)C(=O)O1 |  | 113% (inactive)
CNC(=O)[C@H](Cc1ccccc1)NC(=O)[C@H](CC(C)C)[C@H](CSc1cccs1)C(=O)NO | 7.42 µM (active) | 
CN1CCN(CCCN2c3ccccc3Sc3ccc(C(F)(F)F)cc32)CC1 | 20.9 µM (active) | 
CC(C)NC(=O)N1CC[C@H](N=C2Nc3cc(F)ccc3N(CC(F)F)c3ccc(Cl)cc32)C1 |  | 94.7% [at 8.46 µM] (inactive)
c1ccc2c(-c3cnn4cc(-c5ccc(N6CCNCC6)cc5)cnc34)ccnc2c1 | 0.934 µM (active) | 

SMILES | Potency | viability, % of control
CN1CCN(C(=O)c2ccc3cc(CCNc4ncnc5ccc(C#N)cc45)ccc3c2)CC1 | 7.42 µM (active) | 
CC(C)C[C@H](NC(=O)[C@@H](NC(=O)c1cccc(-c2ccccc2)n1)[C@@H](C)O)B(O)O | 0.0512 µM (active) | 
CCCCOc1c(C(=O)c2c(F)cc(C)cc2F)cnc2n[nH]cc12 | 1.48 µM (active) | 
c1cncc(CN2CCC(n3ncc4c(N5CCOCC5)nc(-c5ccc6[nH]ccc6c5)nc43)CC2)c1 | 3.72 µM (active) | 
CS(=O)(=O)c1ccc(C2=C(c3ccccc3)C(=O)OC2)cc1 |  | 87.4% (inactive)
Cc1cc(C)cc(NC(=O)Cc2ccc(OC(C)(C)C(=O)O)cc2)c1 |  | 79.1% (inactive)
CCCCNc1ncc2c(-c3ccc(CN4CCN(C)CC4)cc3)cn(C3CCC(O)CC3)c2n1 (stereo not given) | 59 nM (active) and 93.4 nM (active) | 
Cc1cn(-c2cc(NC(=O)c3ccc(C)c(Nc4nccc(-c5cccnc5)n4)c3)cc(C(F)(F)F)c2)cn1 | 1.86 µM (active) | 
FC(F)(F)c1ccc(/C=C/c2nc(COc3ccc(CCCCn4ccnn4)cc3)co2)cc1 | 0.0295 µM (active) | 
CC(C)c1cc(-c2n[nH]c(=O)n2-c2ccc3c(ccn3C)c2)c(O)cc1O | 0.0235 µM (active) | 
Cc1cc(C(C)Nc2ccccc2)c2nc(N3CCOCC3)cc(=O)n2c1 (stereo not given) | 16.6 µM (active) | 
CCn1nc(C2CCN(C(=O)CCO)CC2)nc1-c1cnc(N)c(-c2nnc(C(C)(C)C)o2)n1 | 5.9 µM (active) | 
COc1ccc(CCC(=O)Nc2nc3ccc(Cl)cc3s2)cc1OC |  | 97.4% (inactive)
OC[C@H]1O[C@@H](O[C@@H]2[C@@H](CO)O[C@](O)(CO)[C@H]2O)[C@H](O)[C@@H](O)[C@H]1O |  | 124% (inactive)
CN1C(=O)N[C@@H](Cc2c[nH]c3c(Cl)cccc23)C1=O |  | 101% (inactive)
Nc1nc(Nc2ccc(S(N)(=O)=O)cc2)nn1C(=O)c1c(F)cccc1F | 1.66 µM (active) | 
CCOc1cc2ncc(C#N)c(Nc3ccc(OCc4ccccn4)c(Cl)c3)c2cc1NC(=O)/C=C/CN(C)C | 2.09 µM (active) | 
CCCCCCCCCCCCc1ccc(S(=O)(=O)Nc2nncs2)cc1 |  | 119% (inactive)
O=C(O)C[C@H](O)C[C@H](O)/C=C/c1c(C2CC2)nc2ccccc2c1-c1ccc(F)cc1 | 2.09 µM (active) | 
COc1ccc(Cc2nccc3cc(OC)c(OC)cc23)cc1OC | 18.6 µM (active) | 
